Shown are actives, neighbours in structure and some others; about 4.3% of the full set was active somewhere.
sPLA2-III inh: Blocks human group III sPLA2 activity; inhibition, % at 12.2 µM; AID 743126; QFRET BODIPY PC-A2 liposome hydrolysis, fluorescence; Q9NZ20; 0.56% of 370,000 active;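 active = inhibition above mean plus 3 SD of compounds lying within the high and low control bounds, cut at about 19% in these data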
ADAM17 inh: ADAM17 inhibition, QFRET primary screen; recombinant ADAM17, EDANS/DABCYL FRET peptide cleavage; 0.83% of 370,000 active; inhibition, % at 6.95 µM; AID 720648; P78536;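 active = inhibition above the mean of compounds lying between control limits plus 3 SD, set per campaign, cut at about 8.5% in these data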
NR3A LBD binder: modulates the human NR3A ligand-binding domain; NR3A LBD differential scanning fluorimetry, Tm shift; 0% = protein alone, 100% = glycine-bound protein; Tm shift relative to glycine control, % at 25 µM; 2.5% of 340,000 active;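 active = melting temperature shift of at least 10% of the positive control shift, at one fixed dose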
ADAM10 inh: inhibits human ADAM10; recombinant ADAM10, EDANS/DABCYL FRET peptide cleavage, 3 h; inhibition, % at 7 µM; 0.62% of 370,000 active;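 active = inhibition above a per-campaign cutoff equal to the mean of compounds falling between control-based bounds plus 3 SD, cut at about 20% in these data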
Target sequence (O14672 214-748 limits assumed): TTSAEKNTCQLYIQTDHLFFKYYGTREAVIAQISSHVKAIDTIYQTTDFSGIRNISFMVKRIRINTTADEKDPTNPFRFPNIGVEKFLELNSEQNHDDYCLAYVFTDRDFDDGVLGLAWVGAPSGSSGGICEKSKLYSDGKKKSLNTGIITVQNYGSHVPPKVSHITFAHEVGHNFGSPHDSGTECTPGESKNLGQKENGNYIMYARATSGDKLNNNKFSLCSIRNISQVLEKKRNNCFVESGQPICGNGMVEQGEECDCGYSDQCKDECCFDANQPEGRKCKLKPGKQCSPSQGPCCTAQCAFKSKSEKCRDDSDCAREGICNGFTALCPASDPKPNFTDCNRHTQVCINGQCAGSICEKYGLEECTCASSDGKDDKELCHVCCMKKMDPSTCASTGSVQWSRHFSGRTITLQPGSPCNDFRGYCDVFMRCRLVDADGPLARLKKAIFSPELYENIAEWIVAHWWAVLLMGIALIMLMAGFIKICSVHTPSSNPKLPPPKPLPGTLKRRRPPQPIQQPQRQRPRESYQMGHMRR
FAS-TE inh: blocks the thioesterase domain of human fatty acid synthase | P49327 | recombinant FAS-TE, OMFH fluorogenic substrate, fluorescence endpoint | inhibition, % at 15 µM | 0.67% of 360,000 active | AID 602261;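 active = compounds whose normalised, plate-corrected inhibition of enzyme fluorescence in the single-dose primary screen is 50% or more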
sPLA2 confirm: human GIII-sPLA2 inhibition, confirmation; recombinant hGIII-sPLA2, BODIPY PC-A2 QFRET fluorescence; shares compounds with sPLA2-III inh; 34% of 2,000 active; inhibition, % at 12.2 µM;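 active = mean inhibition across triplicates above the hit cutoff set in the earlier primary screen, cut at about 19% in these data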
BODIPY interf: 535nm fluorescence interference, HGIII-sPLA2 counter-screen | shares compounds with sPLA2-III inh | inhibition, % at 12.2 µM | 8.5% of 2,000 active | BODIPY FL product fluorescence interference, QFRET;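 active = average inhibition above the solvent-only control mean plus 3 SD, cut at about 6% in these data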
535nm interf DR: counter-screen for HGIII-sPLA2 inhibitors: 535nm fluorescence interference, dose response; IC50, µM; shares compounds with sPLA2-III inh; BODIPY FL product fluorescence interference, cell-free; 240 tested, under 10 active;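 active = IC50 at or below 10 µM; inactive = IC50 above 10 µM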
A number is an active result; . = inactive; / = no result given; ! = a repeat was not active.

SMILES | sPLA2-III inh | ADAM17 inh | NR3A LBD binder | ADAM10 inh | FAS-TE inh | sPLA2 confirm | BODIPY interf | others
CCOc1ccccc1C(=O)Nc1cc(OC)ccc1OC | . | . | . | . | . | / | /
COc1cccc(CNc2cc(C)ccn2)c1O | . | . | . | . | . | / | /
CCN(Cc1ccccc1)C(=O)C1C2C=CC3(CN(Cc4ccccc4)C(=O)C13)O2 (configuration not stated) | . | . | / | . | / | / | /
CN(C)c1ccc(C=c2c3cc([N+](=O)[O-])ccc3n3c2cc(-c2ccccc2)[n+]3C)cc1 | 48.4 | . | . | . | . | 97.6 | . | 535nm interf DR=.
O=C(NNC(=O)c1ccc2ccccc2c1O)NC1CCCCC1 | 26 | . | . | . | . | . | .
CNc1nn(-c2cccc(Cl)c2)nc1N | 21.6 | . | . | . | . | 35.2 | . | 535nm interf DR=.
Brc1ccc(C=Nc2ccc3c(c2)OCCOCCOCCO3)s1 | 24 | . | . | . | . | . | .
CS(=O)(=O)N1CCCC(C(=O)NCc2ccco2)C1 (configuration not stated) | 20 | . | . | . | . | . | .
Cc1cc(N2CCOc3ccccc32)nc2ccccc12 | . | . | / | . | / | / | /
COc1cc(CNCCN(C)C)c(Br)cc1OCC(=O)NCc1ccccc1 | 22.0 | . | . | . | . | . | .
COc1cc(C(=O)NC(=S)Nc2ccc3c(c2)OCO3)cc(OC)c1OC | . | . | . | . | . | / | /
CCC1SC2=NC(C)=C(C(=O)OCC(C)C)C(/C=C/c3ccccc3OC)N2C1=O (configuration not stated) | . | . | . | . | . | / | /
C[C@@H]1[C@@H](O)C[C@@]2(C[C@H](O)c3cc(Cl)ccc3O2)O[C@H]1c1ccccc1Cl | . | . | / | . | / | / | /
COc1ccc(CN2CCN(c3ccccn3)CC2)c(OC)c1C | 19! | . | . | . | . | . | .
C=CCS/C(N)=N\N=C\c1cc(Br)cc([N+](=O)[O-])c1O | 38.1 | . | . | . | . | 29.8 | . | 535nm interf DR=.
CC1=CC(C)(C)NC(=S)N1c1cccc2ccccc12 | 20 | . | . | . | . | 31 | . | 535nm interf DR=.
O=C(OCc1cccc(Cl)c1)c1cc(S(=O)(=O)N2CCCCC2)ccc1N1CCOCC1 | . | . | . | . | . | / | /
CCCCn1nnnc1C1c2ccccc2OCC(=O)N1Cc1ccc2c(c1)OCO2 (configuration not stated) | . | . | / | . | / | / | /
COc1cccc(Nc2nc(C(N)CO)cs2)n1 (configuration not stated) | 21.0 | . | / | . | . | . | .
CN1c2ccc([N+](=O)[O-])cc2N(C)C1(C)c1ccccc1 (configuration not stated) | 25 | . | . | . | . | 44 | 8.0
O=C(OC12CCCN(C1)/C(=C/c1ccc(Cl)cc1)C2)c1ccc(Cl)cc1 (configuration not stated) | . | . | / | . | / | / | /
Cc1cc(=O)n2[nH]c(-c3ccccc3)cc2n1 | . | . | . | . | . | / | /
COc1cccc(C(=O)N[C@H](C(=O)N2CCC[C@H]2C(=O)NCCc2ccccc2Cl)C2CCCCC2)c1 | . | . | / | . | / | / | /
CC(C)CC(N)c1csc(Nc2ccc(C(=O)N(C)Cc3ccccc3)cn2)n1 (configuration not stated) | 21.4 | . | / | . | . | . | .
FC(F)(F)c1cccc(N2CCN(C3CC4CCC3C4)CC2)c1 (configuration not stated) | 20.2 | . | . | . | . | . | .
SMILES | sPLA2-III inh | ADAM17 inh | NR3A LBD binder | ADAM10 inh | FAS-TE inh | sPLA2 confirm | BODIPY interf | others
O=C1CN(C(=O)c2ccccc2C(=O)O)c2ccccc2N1 | . | . | . | . | . | / | /
O=C(NCc1cccs1)C1CCCN(S(=O)(=O)c2cccs2)C1 (configuration not stated) | . | . | . | . | . | / | /
CCC(C)CN1C(=O)CN(S(C)(=O)=O)CC1(C)C(=O)NCc1ccccc1 (configuration not stated) | . | . | / | . | / | / | /
O=C(COC(=O)c1ccc(F)cc1Cl)NC1CCCCCCC1 | . | . | . | . | . | / | /
O=C(CCCNC(=O)c1ccc(Cl)cc1)Nc1ccccc1F | 20.8 | . | . | . | . | . | .
Cc1ccc(S(=O)(=O)N2c3ccccc3-c3c(ssc3=S)C2(C)C)cc1 | 27.8 | . | . | . | . | 24.2 | .
COc1ccc(/C=N/Nc2ccc(C(F)(F)F)cc2[N+](=O)[O-])cc1O | . | . | . | . | . | / | /
COc1ccc(-c2csc(Nc3ncccc3C)n2)cc1OC | . | . | . | . | . | / | /
C/C(=N\NC(=O)c1nnn(-c2nonc2N)c1CN(C)c1ccccc1)c1ccccc1O | 24 | . | 14 | . | . | 33 | . | 535nm interf DR=.
Oc1c(Cl)cc(Cl)cc1/C=N/NC(=S)NC1CC2C=CC1C2 (configuration not stated) | 44.7 | . | 12.0 | . | . | 60.7 | 14.2
Cc1ccc(-c2nc3ccccc3[nH]2)cc1NC(=O)c1ccc2c(c1)OCO2 | . | . | . | . | . | / | /
CC1CCN(CCCCOc2ccc(Br)cc2)CC1 | 20.4 | . | . | . | . | . | .
CC(C)(C)CCN1C[C@@H]2C(CNC(=O)c3cc(Cl)cc(Cl)c3)[C@@H]2C1 (some centres not stated) | . | . | / | . | / | / | /
Cc1ccc(-c2n[nH]c(=S)c3ccccc23)cc1 | . | . | . | . | . | / | /
CCc1cnc(Nc2nc(C(N)c3ccccc3Cl)cs2)nc1 (configuration not stated) | 26.5 | . | / | . | . | . | .
Cc1ccc(C(=O)N/N=C\c2ccc(OC(=O)c3cccs3)cc2)cn1 | . | . | . | . | . | / | /
CCCCNC(=S)N/N=C/c1cccc(OCC)c1O | 24 | . | . | . | . | 28 | . | 535nm interf DR=.
O=C1NC(=S)N(C(=O)c2ccc(F)cc2)/C1=C/c1cccnc1 | 20 | . | . | . | . | . | .
CCOC(=O)[C@@H]1CSCCS(=O)(=O)N1Cc1ccccc1 | . | . | / | . | / | / | /
COC(=O)C[C@H]1CC[C@H](NC(=O)c2ccc(F)cc2)[C@@H](CO)O1 | . | . | / | . | / | / | /
Cc1cc(C)cc(NC(=O)O[C@@H]2CC[C@@]34CCCN3C(=O)CCC[C@H]4C2)c1 | . | . | / | . | / | / | /
COC(=O)[C@@]12CCCCC=C1N(CCc1ccc(Cl)cc1)C(=O)[C@H]2CC(=O)NCc1cccc2ccccc12 | . | . | / | . | / | / | /
CCN(CCCCCN(C)C)Cc1cc2ccccc2o1 | 21 | . | . | . | . | . | .
CCOC(=O)c1c(CSC(=N)N)n(-c2ccccc2)c2cc(Br)c(OC(C)=O)cc12 | 44 | . | . | . | . | 35 | . | 535nm interf DR=.
